Source: PubChem BioAssay (several laboratories)
Sampled rows, rich in hits. Any-hit rate of the full collection: about 32%.
CYP2C9 inhib: blocks human cytochrome P450 2C9; P11712; AID 777; inhibition, % at 5 µM; CYP2C9 Supersomes, luciferin-H conversion, luminescence; 96,000 compounds, 20% hits;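 active means blocking of liver enzyme CYP2C9 beyond about 50% at 5 µM, limit read from the data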
PostGolgi ctrl: growth of the yeast control strain, post-Golgi counter-screen | efflux-deficient yeast background strain, growth absorbance A615, 16 h | inhibition, % at 10 µM | 98,000 compounds, 5% hits | AID 738
CYP2C19 inh: human CYP2C19 inhibition; P33261; CYP2C19 Supersomes, luciferin-H EGE luminescence, 30 min; inhibition, % at 5 µM; 96,000 compounds, 21% hits; AID 778;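 active means CYP2C19 inhibition above a set limit at 5 µM in the primary screen, cut at about 50% in these data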;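 further: plate controls were negative control wells for no effect and 2.5 mM tranylcypromine positive control for full effect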
Target sequence (P33261 whole entry, looked up): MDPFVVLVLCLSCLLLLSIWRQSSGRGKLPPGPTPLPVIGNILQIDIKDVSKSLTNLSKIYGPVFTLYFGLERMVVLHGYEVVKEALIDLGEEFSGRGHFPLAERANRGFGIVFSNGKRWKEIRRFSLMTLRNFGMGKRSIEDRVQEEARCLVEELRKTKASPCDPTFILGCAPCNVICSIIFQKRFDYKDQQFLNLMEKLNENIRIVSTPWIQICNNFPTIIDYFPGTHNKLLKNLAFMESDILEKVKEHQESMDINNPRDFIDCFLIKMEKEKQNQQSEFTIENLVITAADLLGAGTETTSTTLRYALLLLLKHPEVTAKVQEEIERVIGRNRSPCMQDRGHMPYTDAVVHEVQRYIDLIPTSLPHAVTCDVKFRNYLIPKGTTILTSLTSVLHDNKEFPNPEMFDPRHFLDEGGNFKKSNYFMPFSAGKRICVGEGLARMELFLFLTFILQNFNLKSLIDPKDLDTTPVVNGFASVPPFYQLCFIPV
CYP2C19 activ: increases human CYP2C19 enzyme activity | P33261 | recombinant CYP2C19, luciferin-H EGE luminescence; stronger effect = higher value; 0 = fully inhibited enzyme, 1 = untreated enzyme | activation factor at 5 µM | 96,000 tested, under 10 active | AID 1025;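 active means activation factor of at least 2 at 5 µM in the primary screen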;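 further: 0 = wells with 2.5 mM tranylcypromine and 1 = vehicle-only wells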
CYP2C9 act: CYP2C9 (human) activation; recombinant CYP2C9, luciferin-H conversion, luminescence; stronger effect = higher value; factor 1 = untreated enzyme, 0 = blocked; activation factor at 5 µM; 96,000 compounds, 1.4% hits; AID 1024;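 active means activation factor of 2 or more for CYP2C9 at a 5 µM dose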;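 further: 0 = sulfaphenazole-blocked wells and 1 = vehicle-only wells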
PostGolgi yeast: growth inhibition of a yeast mutant, post-Golgi transport screen. AID 739. post-Golgi transport phenotypic cell assay. 98,000 compounds, 0.9% hits. inhibition, % at 10 µM;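 further: yeast cells grown in 1536-well plates; yeast grown about 18 h at 30C before absorbance read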
The depositor's hits bear a star; . = not tested or not shown. Unless noted, no stated cut-off is given here; in the data, active means inhibition above about 30%; inactive means the rest.

SMILES	CYP2C9 inhib	PostGolgi ctrl	CYP2C19 inh	CYP2C19 activ	CYP2C9 act	PostGolgi yeast
Cc1c(CN(C)C)c2c(n1Cc1ccccc1)C(=O)c1ccccc1-2	-5	-1	-1	1	1	-1
N=c1sccn1CC(=O)Nc1ccc(Cl)c(S(=O)(=O)N2CCOCC2)c1	25	7	-3	1	0.7	17
O=C(Nc1nc(-c2ccccn2)cs1)C1COc2ccccc2O1 (stereo not drawn)	.	39*	.	.	.	31*
O=[N+]([O-])c1ccc(Oc2ccc(F)cc2)c2ccncc12	50	30	84*	0.2	0.5	16
O=C(NCc1ccc2c(c1)OCO2)c1ccc(N2CCCC2=O)cc1	29	4	23	0.8	0.7	1
COc1ccc(CC2C(=O)OC(C)(C)OC2=O)cc1	10	4	1	1	0.9	-6
CCN1C(=O)c2cccc3c(S(=O)(=O)Nc4ccccc4OC)ccc1c23	99*	17	61*	0.4	0	-3
C=CCn1c(SCC(=O)NCc2ccc3c(c2)OCO3)nnc1C1COc2ccccc2O1 (stereo not drawn)	53*	5	65*	0.4	0.5	0
Cc1sc2nc(SCC(=O)N(CCO)CCO)n(C3CCCCC3)c(=O)c2c1C	16	13	4	1	0.8	2
O=C(CN1CCCCC1)Nc1cccc(Oc2ccccc2)c1	90*	4	77*	0.2	0.1	-1
CCCCOC(=O)CSC1=C(C#N)C(c2ccc3c(c2)OCO3)CC(=O)N1 (stereo not drawn)	57*	47*	48	0.5	0.4	.
COc1cccc(NC(=O)CSc2nncn2-c2ccccn2)c1	22	11	62*	0.4	0.8	7
O=C(O)CNS(=O)(=O)c1cc(Cl)c(Cl)cc1Cl	-14	-10	14	0.9	1.1	-4
Cc1cccc(Nc2nc(N)nc(CN3CCN(c4ccc(F)cc4)CC3)n2)c1	59*	6	55*	0.4	0.4	3
CCOCCn1c(SCc2cccc(C)c2)nc2c1c(=O)[nH]c(=O)n2C	44	41*	30	0.7	0.6	6
Cc1occc1C(=O)N1CCN(S(C)(=O)=O)CC1	.	-2	.	.	.	7
O=C(CCS(=O)(=O)c1ccc(Br)s1)NCc1ccccc1	34	6	60*	0.4	0.7	-7
CCCCn1c(-c2ccccc2)nc2c(=O)n(C)c(=O)[nH]c21	67*	11	-1	1	0.3	25
Fc1ccc(Br)cc1C1C=C(c2cccnc2)Nc2ncnn21 (stereo not drawn)	54*	5	88*	0.1	0.5	9
CCCCC(=O)Nc1nc(C)c(-c2csc(Nc3cc(Cl)ccc3OC)n2)s1	33	-5	6	0.9	0.7	4
O=C(Nc1ccc2c(c1)OCO2)c1noc2c1CCCCC2	89*	9	22	0.8	0.1	-9
O=C(CC1CCCCC1)N1CCCC(c2nc(-c3ccc(S(=O)(=O)N4CCCC4)cc3)no2)C1 (stereo not drawn)	60*	30	30	0.7	0.4	-10
CC(C)CN(CC(C)C)C(=O)CC(=O)NC(=O)c1ccc(Cl)cc1	25	9	34	0.7	0.8	-2
CCCc1nnc(NC(=O)Cn2c(=O)oc3cc(Br)ccc32)s1	68*	15	24	0.8	0.3	2
COc1ccnc(Oc2ccc(F)cc2)c1C(=O)N/C=N/OCc1ccc(Cl)cc1Cl	25	21	9	0.9	0.8	7
SMILES	CYP2C9 inhib	PostGolgi ctrl	CYP2C19 inh	CYP2C19 activ	CYP2C9 act	PostGolgi yeast
O=C1CCCc2c1nn(-c1ccccc1)[n+]2[O-]	2	6	-8	1.1	1	-8
CC1C(=O)CC(c2ccco2)NC1c1ccco1 (stereo not drawn)	-8	2	69*	0.3	1.1	-1
Cc1cc(C(=O)Nc2sc3c(c2C#N)CCC(C)C3)no1 (stereo not drawn)	76*	3	6	0.9	0.2	-6
NC(=O)c1ccsc1NC(=O)COC(=O)c1ccccc1NCc1ccco1	90*	10	74*	0.3	0.1	6
Nc1cc(-c2ccccc2)nn1S(=O)(=O)c1ccc(F)cc1	97*	15	100*	0	0	-5
Cc1cccc(S(=O)(=O)c2c(N)n(/N=C/c3cccnc3)c3nc4ccccc4nc23)c1	36	8	-8	1.1	0.6	-4
Cc1cccc(C(=O)Nc2sc(C)c(-c3ccccc3)c2C#N)c1	19	14	38	0.6	0.8	6
Cc1ccc(C(=O)N2CCCC(c3nc4c(nnn4Cc4ccccc4)c(=O)[nH]3)C2)cc1 (stereo not drawn)	47	-1	10	0.9	0.5	23
CC(C)N1CC23C=CC(O2)C(C(=O)OCc2ccccc2)C3C1=O (stereo not drawn)	.	-7	.	.	.	-1
Cc1cccc(NC(=S)NC2CC3CCCC(C2)N3Cc2cccs2)c1C (stereo not drawn)	-1	22	-4	1	1	1
CCOC(=O)C1CCN(c2c(NCc3ccc(C(=O)NC(C)CC)cc3)c(=O)c2=O)CC1 (stereo not drawn)	59*	1	12	0.9	0.4	-2
CC(=O)Nc1ccccc1OCc1nnc(-c2cccs2)o1	36	7	24	0.8	0.6	2
CCSc1nnc(NC(=O)c2cccc(OCc3c(C)noc3C)c2)s1	86*	4	88*	0.1	0.1	3
CC(NC(=O)C(Cc1ccccc1)NC(=O)c1ccccc1)C(=O)O (stereo not drawn)	10	-1	-3	1	0.9	0
COC(=O)c1c(-c2ccccc2)csc1NC(=O)CSc1ncnc2sc(C)c(C)c12	71*	9	16	0.8	0.3	7
O=C(Nc1ccccc1)N1CCN(c2ncccn2)CC1	52*	4	78*	0.2	0.5	9
O=C(CN(CCN1CCOCC1)C(=O)Cn1nnc(-c2ccc(F)cc2)n1)NC1CCCCC1	-1	18	11	0.9	1	2
c1ccc([C@H]2CC3C[C@@H](c4ccccc4)N2O3)cc1	-11	11	45	0.5	1.1	1
Cc1ncc(S(=O)(=O)c2ccccc2)c(-c2ccc(Cl)cc2Cl)n1	2	15	73*	0.3	1	10
Cc1ccc(NC(=S)NNC(=O)Cn2nc([N+](=O)[O-])cc2C)cc1	16	3	15	0.8	0.8	-3
N#Cc1cc2c(nc1SCc1ccccc1)CCCC2=O	-2	13	9	0.9	1	3
CC(=O)N1C(c2ccccc2)CC(=O)OC1c1ccc2c(c1)OCO2 (stereo not drawn)	14	4	69*	0.3	0.9	-10
CC(C)CCN1CC(C(=O)N2CCN(c3ccc(F)cc3)CC2)CC1=O (stereo not drawn)	-1	4	-3	1	1	-2
CC1CN(Cc2cc(=O)[nH]c(C3CC3)n2)CC(C)O1 (stereo not drawn)	-11	-8	12	0.9	1.1	-1
Cc1cc(C(F)F)n2ncc(C(=O)O)c2n1	.	-1	.	.	.	0
COC(=O)c1ccc(S(=O)(=O)NCc2cccc(OC)c2)n1C	28	13	60*	0.4	0.7	4
CCSc1nnc(NC(=O)c2c(-c3ccccc3Cl)noc2C)s1	95*	3	100*	0	0.1	0
